Laboratory results: PubChem BioAssay AID1508600 (Functional Genomics Laboratory (NCATS/FGL), 2020)
Out of some 53,000 sequences screened, about 3,700 (7%) were called active. Only a selection was taken, and actives are over-represented in it overall. Unmarked numbers belong to inactive results.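 How the source made its calls: active means gene knockdowns whose robust z-score for IL-1 alpha signal is at least 2 or at most -2, so actives lie on both sides; inactive means the rest.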

Assay: Components of the Cytosolic LPS Sensing Pathway: Gene Identification via Genome-wide siRNA Screen;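 further: robust z of the log signal after scaling to non-targeting control siRNA wells of the plate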
Conditions: RAW264.7 macrophages, IL-1a HTRF, actives lie on both sides, screened at 100 nM (by protocol), cells primed 5 h with Pam3CSK4 first
How it was run: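 RAW264.7 mouse macrophages reverse-transfected with single siRNAs (100 nM final) for 48h, primed with Pam3CSK4 for 5 hours, then transfected with LipidA for 24 hour. Supernatant IL-1a read by HTRF; values normalized to negative-control median, log-transformed robust z-scores.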

Row | Sequence | z-score
1 | GUCAGUAUGGAGCGAUGGGTT against Zmiz2 | 0.695
2 | GGAAAUGACGACUACCAAGTT against Tspyl4 | 2.74 (active)
3 | GGUUGUUUAUGCUUUCUCUTT against Arhgap32 | -0.766
4 | GGUGUAUUAAAAUGUCAGUTT against Marveld2 | 1.92
5 | GGUGCUAAAUAAGACAAUGTT against Psma4 | -1.76
6 | GGUCUGCUGUUGAUCGUUCTT against Sct | 1.72
7 | GGUACCUCUGUAUUCAGCCTT against Olfr121 | 0.78
8 | GGUCUUUGACAGAAUAAAATT against Yipf1 | 1.94
9 | GGAGAAGCUAAGAAACGAGTT against Acyp2 | -0.696
10 | GGAAGCAAAAUAAAGAAACTT against Myo1e | 0.109
11 | GCCGUUUGGUUUCGAACUUTT against Mboat2 | 1.17
12 | GCAGAUCAAUGACUAUAGATT against Arhgef11 | 0.858
13 | GGGUUUGACCUGAUUUCUCTT against Col9a1 | 0.305
14 | CCUGAUGUAACUAUAAACATT against Adam32 | -0.107
15 | GGGUUUUGAAACAUGCAGGTT against Cd44 | -1.54
16 | GGCAUCUCCCACAUUAGAGTT against Sell | 0.949
17 | GGAGAAGAAAAAGAUUAUCTT against Atp6v1d | 1.07
18 | GCAGAAUUGAGUCACCCAATT against Sp1 | -2.56 (active)
19 | UCCGUUGGAGUAUCGAUGUTT against Trp53rka | -1.25
20 | GGGAAAAAGAACAAGAUCATT against Cep57l1 | -0.799
21 | UGUAUCUUUCUGUAGUUCUTT against Taar7e | 0.195
22 | GCUCUAGAAAGUUACAGAUTT against Crtam | 0.317

Row | Sequence | z-score
23 | CCCUCAGGACACGUUUUAGTT against Wdsub1 | -2.14 (active)
24 | CCCGUAUCUUUUUAGCUAATT against A630038E17Rik | 0.35
25 | GGUUUCCUUUGUCUGUUUUTT against 9530091C08Rik | -0.509
26 | CCAGCAUGCAUGAACGAGUTT against Carnmt1 | 0.508
27 | GGAAACGAUGAAGAACAAATT against 4933427D06Rik | -0.714
28 | CCGAAGCUUUAUCUUCUAUTT against Pkd2 | -0.719
29 | GGCUGUGUUGUCGAUUUCCTT against Nkain3 | 0.351
30 | GGAUAGGAAGAAAAUGAAGTT against Slfn2 | -2.83 (active)
31 | GCGGCAUUCGUCCAAAUUGTT against Trpt1 | 0.938
32 | GGAAUUGACUUUAAGACAATT against Boll | -0.413
33 | GGUUGGUAGGAUGGACAAGTT against Rab11b | 2.45 (active)
34 | GGCUGACUCGCUUUCACCATT against Efna2 | 0.522
35 | GGUAAACGAUGUACAGUUGTT against Notch2 | 2.6 (active)
36 | GGGCAUUCAGCAGUUACAGTT against Lrriq4 | 0.521
37 | GCGAUCAAAAUUGUGUCACTT against Minar2 | -0.776
38 | GGAUUUGAGUGGUAAUGAATT against Tm2d1 | -2.2 (active)
39 | GGAAAAUGCUCACAUAGUGTT against Pak1ip1 | 0.442
40 | GCCUGGUUAUUAAUUUAUCTT against Dzank1 | -0.724
41 | CCCAGUACAGCCUUGUGGUTT against Med25 | -2.02 (active)
42 | CAACUCUCUUGCUCAGACATT against Olfr814 | -0.268
43 | GGUAAAAAACCAAGAACAATT against Ednrb | 2.17 (active)
44 | GGACAAGUUCUGUUGGUAUTT against Zfp275 | 0.121

Row | Sequence | z-score
45 | GGAGAUUCAGAUCAAAGAGTT against Scyl1 | -0.182
46 | GGCCUGUCCAAAGAAGUGATT against E2f3 | 2.2 (active)
47 | GCCAAACUGCGUCUGAAUGTT against Rras | 0.62
48 | GGUUCAAGGAUGAAUUAGATT against Trappc6b | -2.03 (active)
49 | GGACUACCACAGCCUCUUCTT against Pxn | 0.173
50 | CCGUCAUCCGAGCAAUCAGTT against Kcnq5 | -0.248
51 | GGUUCAGACAAGCAUCUAGTT against Sbp | -1.04
52 | GGACUCAAAUGUGAUGCAUTT against Prkcq | -0.718
53 | CCAGAAAACUCAGUUUGAATT against Magi3 | 0.518
54 | GGAAUAUGUUUAGCAUCUGTT against Mfsd5 | -0.437
55 | CCCUCACUAUAACACUAUUTT against Six5 | -0.418
56 | GCACAUUUUAGCCUAAUGGTT against Tpm3 | -0.785
57 | GCAAGGAAAAUCUAUACCGTT against Rgs2 | -0.954
58 | GCGAGUCUCACAUCAGUGATT against Tshz3 | 2.68 (active)
59 | CCAUUCUACGAGAAUUGUATT against Dync1i2 | -0.326
60 | GGUGUAUCUGUUCUGUUAATT against Impg1 | -0.559
61 | GGAACACUGGAAAAAUGUUTT against Ldhc | 0.176
62 | GGCGAACAUGCACUUUCACTT against Gramd3 | -1.28
63 | GGCAGAGCUUGGAGUAUCUTT against Gtpbp4 | 1.31
64 | GCUUUACUAUGUGAGAAAUTT against Ryk | -1.89
65 | GAUCAUCACAGAGGUCCAGTT against Fabp6 | 0.308
66 | CCAAUUCCUGGGUGCACACTT against Olfr309 | -0.691

Row | Sequence | z-score
67 | GGAAUGAGGGUAAUGAAUATT against Plin3 | -1.74
68 | CCUUCCUACAACAAGUGUGTT against Galnt1 | 2.02 (active)
69 | GGAUAUGCACUGUUUUCAATT against Nudt16 | 2.28 (active)
70 | GCUGUCUGAUUCUGAGGUGTT against Slc6a1 | 2 (active)
71 | CCACUUACAUGUCAGAUUATT against Slc30a6 | 1.09
72 | GGAACACAAAGGUAAGAAATT against Raf1 | 0.0798
73 | GCAGUGAUCCGGAACAAAUTT against Tmc3 | -0.455
74 | GGCUUUUUGCUUCACUACUTT against Slco4c1 | 1.06
75 | GGGCAUUUCUUCAGCUAAUTT against Tfec | -1.04
76 | GGAAUAUACCCUGAAACAUTT against Fam71d | 0.0244
77 | GGACAAUUACAACACUCAATT against Ablim3 | -0.00526
78 | GGUACUGGAAGAGGAGGUATT against Ppil3 | -0.507
79 | GGUUAAUCUGAGAAUUCUATT against Kcnk1 | 0.717
80 | GGGUUGAUUAAAGUUUAACTT against Gsx2 | 1.4
81 | GCCAGUAUGCUGUAUGGCUTT against Bcas3 | -0.712
82 | GCACCAGUCGGUAUUCACATT against C1qc | -0.665
83 | GGAGUACAGCAUCUCAGCATT against Cacng1 | -2.17 (active)
84 | GCUUCUAUUUUGGAUGAUGTT against Skint10 | -1.2
85 | GGUCUACUUCUUUUUUACGTT against Sema4d | 0.467
86 | GGAGUUGUCUACCAAAGUUTT against Reep5 | 0.609
87 | GCCAUUCACGACCCACUACTT against Olfr1095 | -0.102
88 | GCUGUACAGUCAAUACCUGTT against Abhd17a | 1.2

Row | Sequence | z-score
89 | GGCCUGUUGAUUGCAUAUUTT against Sppl2a | -1.01
90 | CAGCAUGAUGAUGGAGACCTT against Sox1 | 0.708
91 | GGUUAUAGACAAGAUCGAUTT against Comp | 0.536
92 | GGAAUAAUCAAGCUAGGGATT against Satb2 | -2.2 (active)
93 | CCUAAUGUUUAGAUCCAUATT against Gcm2 | 0.11
94 | GGGUAGAAAAGUGCAAUUUTT against Has2 | 0.0317
95 | CCAGACAUGAUACUCCGGCTT against Tssk3 | 2.57 (active)
96 | GGGAUUGAGAUCCUCAUACTT against Olfr1179 | 0.125
97 | GGUGUCCUUUCAAGUUGAUTT against Spg11 | 2.15 (active)
98 | CCUAUGUAUCUCAUCGCUGTT against Sox11 | 0.819
99 | GGUACACUGGUAUACGUAUTT against Samd9l | -1.45
100 | GCCAGGACAAUCUGACUAUTT against Napsa | 3.48 (active)
101 | GAGCUAAGCAAGAUGCUAGTT against Sox17 | 3.97 (active)
102 | GGGCAUAUUUGGAAUCUGATT against Rtn4 | 2.51 (active)
103 | CCUCGACAUCUAAUGAAGATT against 4933405O20Rik | -1.58
104 | GGAUUACCUAAAUUUAGGATT against Hfm1 | 0.14
105 | GGAAGAGAGCGAUUAAAUUTT against Rsrc2 | 0.839
106 | GCAAUGUGACCAAGACAAUTT against Prelid1 | 0.739
107 | GCAAGUGACGGUUUAUCUGTT against Las1l | -1.68
108 | CCUUCUAGAGUACAUCAUATT against Prl7d1 | 0.298
